The supplement of paper PMC7595190

Tested on: MV4-11
Assay: CellTox Green cytotoxicity fluorescence relative to DMSO vehicle (fold of vehicle RFU); higher = more cell death (loss of membrane integrity), active = 2 or more
Protocol: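 Paediatric AML cell lines (MV4-11, CMK, Kasumi-1; 4x10^4 cells/well, 96-well) treated with single compounds from the Selleckchem apoptosis library at 0.01, 0.1 and 1 µM. Cytotoxicity was read with CellTox Green (RFU, Ex 485/Em 520) at 24, 48 and 72 h and normalised to the 0.1% DMSO vehicle. Normalised RFU >= 2 was taken as a successful, cell-killing treatment.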

Measured: CellTox Green cytotoxicity fluorescence

Cn1c(COP(=O)(NCCBr)NCCBr)cnc1[N+](=O)[O-]
active: 1 µM, 72 h 2.79
inactive: 0.01 µM, 24 h 0.981 | 0.01 µM, 48 h 0.971 | 0.01 µM, 72 h 0.974 | 0.1 µM, 24 h 0.97 | 0.1 µM, 48 h 0.983 | 0.1 µM, 72 h 1.04 | 1 µM, 24 h 0.97 | 1 µM, 48 h 1.38

CC1=C(O)C(=O)C=C2C1=CC=C1[C@@]2(C)CC[C@@]2(C)[C@@H]3C[C@](C)(C(=O)O)CC[C@]3(C)CC[C@]12C [Celastrol]
inactive: 0.01 µM, 24 h 0.931 | 0.01 µM, 48 h 0.955 | 0.01 µM, 72 h 0.964 | 0.1 µM, 24 h 0.966 | 0.1 µM, 48 h 0.976 | 0.1 µM, 72 h 1.01 | 1 µM, 24 h 1.29 | 1 µM, 48 h 1.96
active: 1 µM, 72 h 2.21

CC[C@H](C)[C@@H]([C@@H](CC(=O)N1CCC[C@H]1[C@H](OC)[C@@H](C)C(=O)N[C@H](C)[C@@H](O)c1ccccc1)OC)N(C)C(=O)[C@@H](NC(=O)[C@@H](NC)C(C)C)C(C)C [Monomethyl auristatin E]
inactive: 0.01 µM, 24 h 1.19 | 0.1 µM, 24 h 1.3 | 1 µM, 24 h 1.58
active: 0.01 µM, 48 h 2.42 | 0.01 µM, 72 h 2.81 | 0.1 µM, 48 h 2.48 | 0.1 µM, 72 h 2.73 | 1 µM, 48 h 2.5 | 1 µM, 72 h 2.74

O=C(O)C(=O)c1cn(Cc2ccccc2)c2ccc(-c3ccc(OC(F)(F)F)cc3)cc12 [Tiplaxtinin]
inactive: 0.01 µM, 24 h 1.02 | 0.01 µM, 48 h 1.02 | 0.01 µM, 72 h 1.04 | 0.1 µM, 24 h 1.01 | 0.1 µM, 48 h 1.02 | 0.1 µM, 72 h 1.03 | 1 µM, 24 h 0.997 | 1 µM, 48 h 1.01 | 1 µM, 72 h 1
